Screening results as filed in PubChem.
Most compounds without a hit are left out; they make up all but 6.5% or so of the library.
LASV entry inh: Lassa virus entry inhibition | hit rate 1.2% among 300,000 | Lassa virus pseudotype entry inhibition, cell reporter | Potency, µM (series often up to 37.9 µM), for the others: top-dose activity change, negative = inhibition, actives largely listed as inhibitors; calls by dose curve; tested in HEK293 cells; further: potency means the concentration at half of the fitted maximal effect; nearly all actives have a fitted effect of over 50% in size
Vaccinia Venus: vaccinia inhibition (Venus reporter); hit rate 0.46% among 330,000; Vaccinia virus Venus reporter expression, fluorescence; Potency, µM (highest dose often 36.5 µM), inactives show at the top dose activity change, negative = inhibition, actives largely listed as inhibitors; calls by dose curve; tested in A549 cells; further: potency means the concentration at half of the fitted maximal effect; nearly all actives have a fitted effect of over 30% in size
MARV entry inh: blocks Marburg virus binding to or entry into cells. Marburg virus pseudotyped entry inhibition, cell reporter. Potency, µM (highest dose often 37.8 µM), inactives show at the highest dose activity change, negative = inhibition, most hits filed as inhibitors. hit rate 1.8% among 300,000. AID 540276; calls by dose curve; tested in HEK293 cells; further: potency means the concentration at half of the fitted maximal effect
HCMV inh: blocks human cytomegalovirus replication | hit rate 4.5% among 410,000 | HFF cells, HCMV-luciferase reporter, 72 h; hits give low values | activity change, negative = inhibition, % at 57.5 µM; in the data active means activity change below about -60%; inconclusive means no clear call, values can overlap the other calls; inactive means above about -39%
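Steps: HFFs plated, 16 h 37C; compounds added; HCMV-luciferase added to MOI 1 PFU/cell; 72 h 37C; OneGlo reagent, 5 min room temperature; luminescence read, normalized to controls.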
VACV mCherry inh: inhibitors of vaccinia virus infection (mCherry reporter signal); Vaccinia virus mCherry reporter infection, fluorescence; Potency, µM (highest dose often 36.5 µM), inactives show at the highest dose activity change, negative = inhibition, actives largely listed as inhibitors; hit rate 0.63% among 310,000; calls by dose curve; tested in A549 cells; further: potency means the concentration at half of the fitted maximal effect; nearly all actives have a fitted effect of over 35% in size
FMDV antiviral: blocks foot and mouth disease virus; Potency, µM (titrated, usually from 57.9 µM), for the others: at the highest dose activity change, negative = inhibition, hits mostly inhibitors; hit rate 1.2% among 410,000; AID 1159524; FMDV antiviral cell-based qHTS; calls by dose curve; tested in HEK293T cells; further: read-out not given here; potency means the concentration at half of the fitted maximal effect; nearly all actives have a fitted effect of over 45% in size
Starred values were filed as active, the others as inactive; i = inactive; ? = inconclusive; nt = no result shown; [ ] = another dose, or the depositor's remark. On the % scale 0 is the no-effect control and ±100 the full control effect.

SMILES	LASV entry inh	Vaccinia Venus	MARV entry inh	HCMV inh	VACV mCherry inh	FMDV antiviral
Cc1ccc(Nc2ccc(N3CCN(C(=O)c4cccc([N+](=O)[O-])c4)CC3)nn2)cc1	-9%[46.1 µM]	-24%	nt	-62*	?	-8%
Cc1cc(C)c2sc(NNC(=O)c3ccc(S(=O)(=O)N4CCc5ccccc5C4)cc3)nc2c1	12µM*	7.9µM*	?	-106*	4.5µM*	?
CCCSc1ncc(Cl)c(C(=O)N(Cc2ccccc2)c2ccc(OC)cc2)n1	-14%[46.1 µM]	?	?	-75*	?	?
CC(C)(C)S(=O)(=O)N1C[C@H]2CC(=O)C=C2[C@@H]1CCO	nt	nt	nt	-15	nt	nt
CC(C)C[C@H]1CNC(=O)C(=O)N1C[C@@H]1CCCN1C[C@H](Cc1ccc(O)cc1)N1C[C@H](Cc2ccccc2)N(CC2CCCCCC2)C(=O)C1=O	nt	-17%	nt	-4	-11%	60%
CC(C)(C)c1cc(Cl)ccc1OCCOCCN1CCCC1	?	-25%	8.9µM*	-10	i	0%
CCOC(=O)c1cccc(NC(=O)c2cc3c(=O)n(C)c4ccccc4c3n2C)c1	6%[46.1 µM]	-28%	6%[46.1 µM]	-8	-18%	-26%
O=C(NCCN1Cc2ccccc2OC(c2ccccc2F)C1)c1ccco1 (stereo not given)	nt	-5%	nt	nt	-13%	-12%
CC(=O)Nc1ccc(N(C(=O)Cc2c[nH]c3ccccc23)C(C(=O)NC2CCCCC2)c2ccco2)cc1 (stereo not given)	5.8µM*	?	-16%	?	-35%	10%
CN(CC(=O)Nc1ccc(Cl)cc1)c1ccc(S(=O)(=O)N2CCCCC2)cc1[N+](=O)[O-]	?	?	?	-68*	-15%	?
Cc1cc(C)cc(NC(=O)C2CCN(S(=O)(=O)c3cn(C)cn3)CC2)c1	2%[46.1 µM]	-6%	nt	-17	-12%	-9%
CCOC(=O)[C@]12Cc3cc(OC)c(OC)cc3[C@H]1N(Cc1ccccc1)C(=O)c1ccccc12	nt	-23%	nt	63	-7%	-3%
Cc1ccc2c(c1)[C@H]1[C@H](CO2)[C@H](c2ccccc2)[C@]2(C)C(=O)Nc3ccccc3C(=O)N12	nt	-27%	nt	-76*	?	0%
CSc1nnc2c(n1)C[C@H](c1ccccc1)[C@@H](C)[C@@H](C(=O)N1CCCC1)C2	nt	nt	14%[14.2 µM]	nt	nt	nt
Cc1ccc2c3c(cccc13)-c1ccccc1C2=O	?	-9%	-2%	16	-24%	71%
CC(C)N(C[C@@H]1CSCCS(=O)(=O)N1)C(C)C	?	nt	nt	0	nt	nt
CC(=O)N1CCCc2cc(S(=O)(=O)N3CCCC(C(=O)Nc4ccc(F)cc4F)C3)ccc21 (stereo not given)	-18%[46.1 µM]	-25%	nt	-26	-25%	?
O=C(CSc1nnc(-c2ccc(Br)cc2)o1)N1CCN(C(=O)c2ccco2)CC1	?	5µM*	-3%	-25	0.63µM*	?
Nc1c(S(=O)(=O)O)cc(Nc2ccc(Nc3nc(Cl)nc(Nc4ccc(S(=O)(=O)O)cc4)n3)c(S(=O)(=O)O)c2)c2c1C(=O)c1ccccc1C2=O	?	-29%	14µM*	nt	-12%	nt
CCCN1C(=O)c2ccccc2NC1c1ccc(OC)c(COc2ccc([N+](=O)[O-])c(C)c2)c1 (stereo not given)	nt	-20%	nt	nt	14%	nt
O=C(Nc1ccc(CSc2ccccc2)cc1)c1ccco1	nt	nt	nt	-84*	nt	58%
O=c1[nH]cnc2nn(C3OC(CO)C(O)C3O)nc12 (stereo not given)	nt	nt	nt	64	nt	nt
COc1ccccc1Cc1c(-c2ccco2)nc2c(C)cc(Br)cn12	nt	-4%	nt	nt	i	14µM*
CCn1c(CN2CCCCC2)nc2cc(NC(=O)COc3ccccc3C(C)(C)C)ccc21	-5%[46.1 µM]	-24%	?	4	-12%	0%
O=c1c(-c2cc(F)cc(F)c2)nc2cnc(Oc3ccccc3)nc2n1C1CC1	nt	nt	nt	nt	nt	-9%
SMILES	LASV entry inh	Vaccinia Venus	MARV entry inh	HCMV inh	VACV mCherry inh	FMDV antiviral
Cc1ccc(-n2c(=O)c3c(c4cc(C)ccc4n3C)n(CC(=O)N3CCCC3)c2=O)cc1	-9%[46.1 µM]	-12%	nt	11	-15%	-13%
Cc1c(N=Cc2c(O)n(CCc3ccc(F)cc3)c(=O)[nH]c2=O)c(=O)n(-c2ccccc2)n1C	?	-2%	?	-71*	?	nt
CC(=O)N1CCCc2cc(S(=O)(=O)N3CCCC(C(=O)NC(C)C)C3)ccc21 (stereo not given)	8%[46.1 µM]	-1%	nt	-6	-15%	-26%
COc1ccc(-n2c(C)cc(C(=O)COC(=O)c3ccc(O)cc3O)c2C)cc1	nt	nt	nt	-81*	nt	-24%
COc1ccc(NC(=O)c2cc3ccccc3cc2OC)cc1	?	?	-24%	174	-23%	14%
CCOC(=O)c1ccc(NC(=O)C2=C(C)Nc3nc(SCc4ccc(Cl)cc4)nn3C2c2ccc(C)cc2)cc1 (stereo not given)	?	0%	-1%[46.1 µM]	-16	-8%	-16%
Cc1ccc([C@H]2C[C@H](O)[C@@H](n3cc(-c4ccc(F)cc4)nn3)CN2Cc2cccs2)cc1	?	?	nt	-39	?	-14%
